Reference: PubChem BioAssay (NCATS)
Records with an inconclusive call do not appear. Where a call stands in place of a potency, no number is given. The source made the active and inactive calls. Unless noted, calls come from the whole dose curve; as a rule, active = well fitted curve in the direction sought with a large enough effect; inconclusive = small, poorly fitted or top-dose-only effect, or another doubt; inactive = no such curve, though single readings can be large; an effect the other way counts as inactive or inconclusive.

Key:
[1] = Cell Viability - NIH 3T3 (AID 541); details: NIH 3T3 cell viability, qHTS; activity change, negative = cytotoxicity: at 92.2 µM (top of the series);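 note: cells exposed to compound for 40 hours; nearly all actives have a fitted effect of over 25% in size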; note: potency is the fitted concentration of half-maximal effect
In short: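 qHTS format; 40 hr compound exposure, 37 °C; CellTiter-Glo luminescence (cellular ATP) read-out after 20 min at RT. Decrease in ATP = cytotoxicity; AC50 from standard Hill fit.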

[2] = Cell Viability - SH-SY5Y (AID 544); details: SH-SY5Y neuroblastoma cell viability; viability change, negative = cytotoxic: at 92.2 µM (top of the series);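 note: cells exposed to compound for 40 hours; nearly all actives have a fitted effect of over 55% in size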; note: potency is the fitted concentration of half-maximal effect
In short: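 SH-SY5Y, 1500 cells/well, 5 hr pre-incubation 37 °C; cpd 40 hr 37 °C; CellTiter-Glo 20 min RT; luminescence (ATP) read. qHTS concentration-response, Hill fit → AC50. Tamoxifen, doxorubicin as positive controls.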

[3] = Cell Viability - LYMP2-011 (AID 969); note: nearly all actives have a fitted effect of over 60% in size
In short: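 Luminescent ATP read-out (CellTiter-Glo, 30 min RT) after 24 hr compound exposure at 37 C in human lymphoblastoid cells, 2500 cells/well. Decreasing ATP indicates cytotoxicity; AC50 from standard Hill fit.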

[4] = Cell Viability - LYMP2-019 (AID 973); note: nearly all actives have a fitted effect of over 55% in size
In short: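 qHTS, 1536-well; 2500 cells/well; 5 hr pre-incubation, 24 hr compound exposure, 37 C; CellTiter-Glo added, 30 min RT; luminescence read; AC50 via standard Hill equation.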

[5] = Cell Viability - LYMP2-023 (AID 975);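 note: cellular ATP measured by luciferase luminescence as viability proxy; nearly all actives have a fitted effect of over 55% in size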
In short: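 CellTiter-Glo luminescence after 30 min at room temperature; decrease in intracellular ATP reflects toxicity. Cells: human lymphoblastoid line, 2500/well, 24 hr compound exposure at 37 C. AC50 fitted to standard Hill equation from concentration-response.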

[6] = Cell Viability - LYMP2-002 (AID 977)
In short: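 Human lymphoblastoid cells (2500/well) in complete medium were preincubated 5 hr at 37 C, then exposed to compounds for 24 hr at 37 C. Intracellular ATP was read by CellTiter-Glo luminescence; AC50 came from Hill-equation concentration-response fits.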

[7] = Cell Viability - LYMP2-006 (AID 978); note: nearly all actives have a fitted effect of over 60% in size
In short: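 Potency values are Hill-fit AC50s for decreases in intracellular ATP (CellTiter-Glo luminescence). LYMP2-006 lymphoblastoid cells, 2500 per well, were exposed to compound in complete culture medium for 24 hr at 37 C.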

[8] = Cell Viability - LYMP2-007 (AID 979);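 note: cells exposed to compound for 24 h before reading; nearly all actives have a fitted effect of over 60% in size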
In short: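 qHTS cytotoxicity: 2500 cells/well, 5 hr 37 C settle, compound 24 hr 37 C, CellTiter-Glo 30 min RT, luminescence. Decrease in ATP = toxicity. AC50 by standard Hill equation; tetraoctylammonium bromide positive control.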

[9] = Cell Viability - LYMP2-010 (AID 981); note: nearly all actives have a fitted effect of over 55% in size
In short: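 qHTS cytotoxicity, 1536-well: 2500 cells/well, 5 hr settle, 24 hr compound at 37 C, CellTiter-Glo 30 min RT, luminescence read. Decrease in ATP = toxicity; AC50 via standard Hill equation. Positive control tetraoctylammonium bromide.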

[10] = Cell Viability - LYMP2-014 (AID 983); note: nearly all actives have a fitted effect of over 50% in size
In short: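 2500 cells/well, 5 hr 37 C; cpd 24 hr 37 C, complete medium; CellTiter-Glo 30 min RT, luminescence; ATP loss = toxicity; AC50 via Hill eqn; tetraoctylammonium bromide positive control.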

[11] = Cell Viability - LYMP2-018 (AID 985); note: nearly all actives have a fitted effect of over 50% in size
In short: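 2500 cells/well; 5 hr 37 C; cmpd 24 hr 37 C, complete medium; CellTiter-Glo 30 min RT; luminescence. Tetraoctylammonium bromide positive control. AC50 via Hill fit.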

[12] = Cell Viability - LYMP2-020 (AID 986); note: nearly all actives have a fitted effect of over 55% in size
In short: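 qHTS, 2500 cells/well; 5 hr then 24 hr compound exposure, 37 C; CellTiter-Glo luminescence after 30 min RT; ATP decrease taken as cytotoxicity; AC50 via Hill equation; tetraoctylammonium bromide positive control.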

[13] = Cell Viability - LYMP2-022 (AID 987); note: nearly all actives have a fitted effect of over 55% in size
In short: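 Luminescent ATP read-out (CellTiter-Glo, 30 min, RT) after 24 hr, 37 C compound exposure of 2500 human lymphoblastoid cells/well in complete medium. Cytotoxicity taken as concentration-dependent ATP loss; AC50 from standard Hill equation.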

[14] = Cell Viability - LYMP2-026 (AID 989); note: nearly all actives have a fitted effect of over 50% in size
In short: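 qHTS cytotoxicity: 2500 cells/well, 5 hr 37 C, compound 24 hr 37 C, CellTiter-Glo 30 min RT, luminescence. Tetraoctylammonium bromide positive control. AC50 via standard Hill fit.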

[15] = target: Retinoic acid receptor RXR-alpha (Homo sapiens) (UniProt P19793); assay: qHTS assay for small molecule agonists of retinoid X receptor alpha signaling (AID 588544; calls by dose curve)
[16] = target: Voltage-gated inwardly rectifying potassium channel KCNH2 (Homo sapiens) (UniProt Q12809); assay: qHTS Assay for Small Molecule Inhibitors of the Human hERG Channel Activity (AID 588834);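 note: top concentration of the series differs between compounds; lower thallium flux fluorescence means stronger hERG block; nearly all actives have a fitted effect of over 50% in size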
In short: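 hERG block measured as reduced thallium-dye (FluxOR) fluorescence after stimulation buffer addition, read over 2 min. Cells were hERG-BacMam-transduced U2OS exposed to compound ~10 min […]; concentration-response fitted with Hill equation for AC50.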

[17] = MultiTox-Fluor Cytotoxicity Assay - LYMP1-001 - Dead Cells (AID 946)
In short: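 Cytotoxicity as increased dead-cell protease fluorescence (bis-AAF-R110, 485/520 nm), read 60 min after MultiTox-Fluor reagent. Human lymphoblastoid line exposed 16 h; Hill-fitted AC50, with DMSO as 0% and 15 uM tetraoctylammonium bromide as 100%.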

[18] = Cell Viability - LYMP1-003 - Assay at 40 hr (AID 964); note: nearly all actives have a fitted effect of over 60% in size
In short: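 LYMP1-003 lymphoblastoid cells, 2500/well; 5 hr preincubation, 40 hr compound exposure, 37 C; CellTiter-Glo 30 min RT; luminescence; Hill-fit AC50. Positive control tetraoctylammonium bromide.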

[19] = Cell Viability - LYMP2-015 (AID 971); note: nearly all actives have a fitted effect of over 55% in size
In short: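 qHTS cytotoxicity: 2500 cells/well, 5 hr 37 C, compound 24 hr 37 C, CellTiter-Glo 30 min RT, luminescence. Loss of ATP = toxicity; AC50 via standard Hill fit.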

[20] = Cell Viability - LYMP2-001 (AID 921); note: nearly all actives have a fitted effect of over 70% in size
In short: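 Cellular ATP loss read by luciferase luminescence after 24 h compound exposure at 37 C in complete medium. LYMP2-001 lymphoblastoid cells, 2500/well; qHTS concentration-response data fitted with Hill equation for AC50.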

Voltage-gated inwardly rectifying potassium channel KCNH2 (Homo sapiens), sequence (Q12809 whole entry, looked up): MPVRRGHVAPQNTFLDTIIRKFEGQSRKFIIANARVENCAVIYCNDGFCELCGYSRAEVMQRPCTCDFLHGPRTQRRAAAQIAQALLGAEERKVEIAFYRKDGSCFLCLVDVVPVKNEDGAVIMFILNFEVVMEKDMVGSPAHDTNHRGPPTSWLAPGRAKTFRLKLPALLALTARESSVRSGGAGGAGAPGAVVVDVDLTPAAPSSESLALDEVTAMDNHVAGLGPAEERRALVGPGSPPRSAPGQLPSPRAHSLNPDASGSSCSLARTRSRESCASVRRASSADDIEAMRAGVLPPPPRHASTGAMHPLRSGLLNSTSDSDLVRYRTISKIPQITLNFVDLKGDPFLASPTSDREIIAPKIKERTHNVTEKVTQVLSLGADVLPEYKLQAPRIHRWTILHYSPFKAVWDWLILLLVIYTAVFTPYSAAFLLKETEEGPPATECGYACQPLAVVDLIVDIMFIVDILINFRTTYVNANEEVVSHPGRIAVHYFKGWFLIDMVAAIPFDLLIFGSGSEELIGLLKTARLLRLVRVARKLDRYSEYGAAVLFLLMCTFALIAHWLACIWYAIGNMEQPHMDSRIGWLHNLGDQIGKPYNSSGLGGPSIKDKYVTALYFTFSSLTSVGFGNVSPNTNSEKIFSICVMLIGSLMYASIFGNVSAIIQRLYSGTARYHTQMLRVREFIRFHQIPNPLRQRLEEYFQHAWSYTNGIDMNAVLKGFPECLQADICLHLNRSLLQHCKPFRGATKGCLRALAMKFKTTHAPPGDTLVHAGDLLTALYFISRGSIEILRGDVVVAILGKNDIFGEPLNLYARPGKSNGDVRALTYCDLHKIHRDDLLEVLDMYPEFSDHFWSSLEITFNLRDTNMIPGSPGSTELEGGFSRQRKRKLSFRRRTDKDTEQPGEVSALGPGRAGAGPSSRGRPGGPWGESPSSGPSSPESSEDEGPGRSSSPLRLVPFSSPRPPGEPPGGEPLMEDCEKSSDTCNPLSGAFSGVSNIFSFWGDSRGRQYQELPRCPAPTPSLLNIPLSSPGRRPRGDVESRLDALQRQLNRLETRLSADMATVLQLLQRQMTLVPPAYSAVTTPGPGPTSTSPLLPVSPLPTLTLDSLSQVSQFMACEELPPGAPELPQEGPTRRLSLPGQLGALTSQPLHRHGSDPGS
Retinoic acid receptor RXR-alpha (Homo sapiens), sequence (P19793 whole entry, looked up): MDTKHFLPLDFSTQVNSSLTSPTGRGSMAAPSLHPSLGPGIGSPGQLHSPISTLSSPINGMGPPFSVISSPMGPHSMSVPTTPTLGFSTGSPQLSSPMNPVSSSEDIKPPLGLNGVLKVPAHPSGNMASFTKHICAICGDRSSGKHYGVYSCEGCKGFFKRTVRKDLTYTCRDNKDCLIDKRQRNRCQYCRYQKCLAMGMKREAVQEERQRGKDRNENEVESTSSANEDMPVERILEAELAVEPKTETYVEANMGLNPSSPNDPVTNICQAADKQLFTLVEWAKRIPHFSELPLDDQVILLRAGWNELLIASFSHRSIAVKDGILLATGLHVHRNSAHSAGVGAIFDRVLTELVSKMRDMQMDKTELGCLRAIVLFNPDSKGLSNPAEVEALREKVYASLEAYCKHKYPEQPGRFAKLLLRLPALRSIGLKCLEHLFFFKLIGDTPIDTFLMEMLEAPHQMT

Row | Compound | Potency [1] | Potency [2] | Potency [3] | Potency [4] | Potency [5] | Potency [6] | Potency [7] | Potency [8] | Potency [9] | Potency [10] | Potency [11] | Potency [12] | Potency [13] | Potency [14] | outcome [15] | Potency [16] | outcome [17] | Potency [18] | Potency [19] | Potency [20]
1 | C=CC(=O)OCC(CC)CCCC (configuration not stated) | inactive | inactive | inactive | inactive | inactive | inactive | inactive | inactive | inactive | inactive | inactive | inactive | inactive | inactive | inactive | inactive |  |  |  | 
2 | Cc1ccc(N=C=O)cc1N=C=O | inactive | inactive | inactive | inactive | inactive | inactive |  |  |  | inactive | inactive | inactive | inactive | inactive |  | inactive | inactive | inactive | inactive | 
3 | BrCCc1ccccc1 | inactive |  | inactive | inactive | inactive |  | inactive |  | inactive | inactive | inactive | inactive | inactive | inactive | inactive | inactive | inactive | inactive | inactive | 
4 | CC(C)(Cl)[N+](=O)[O-] | inactive |  |  | inactive | inactive | inactive | inactive | inactive | inactive | inactive | inactive | inactive | inactive | inactive | inactive | inactive | inactive | inactive |  | 
5 | Nc1ccc2ccccc2c1 | inactive | inactive | inactive | inactive | inactive | inactive | inactive | inactive | inactive | inactive | inactive | inactive |  |  | inactive | inactive | inactive |  | inactive | inactive
6 | Oc1cccc(Cl)c1Cl | inactive | inactive | inactive | inactive | inactive |  | inactive |  | inactive | inactive | inactive |  | inactive | inactive |  |  | inactive | inactive | inactive | inactive
7 | O=C(O)C(Cl)Br (configuration not stated) | inactive |  | inactive |  | inactive | inactive |  |  | inactive | inactive |  | inactive | inactive | inactive |  |  | inactive |  | inactive | inactive
8 | Clc1cccc(Cl)c1Cl | inactive | inactive | inactive |  | inactive | inactive | inactive | inactive | inactive | inactive | inactive | inactive | inactive | inactive | inactive | inactive | inactive | inactive |  | 
9 | N#C/C(N)=C(/N)C#N | inactive | inactive | inactive | inactive | inactive | inactive | inactive | inactive | inactive | inactive | inactive |  | inactive | inactive | inactive |  |  | inactive | inactive | inactive
10 | COC(=O)Nc1nc2ccccc2[nH]1 | 6.31 µM (active) | 7.94 µM (active) | inactive | inactive | inactive | inactive | inactive | inactive | inactive |  | inactive | inactive | inactive | inactive |  | inactive |  |  |  | 
11 | O=[N+]([O-])c1ccc2c3c(cccc13)CC2 |  |  | inactive | inactive | inactive | inactive | inactive | inactive | inactive | inactive | inactive | inactive | inactive | inactive | inactive |  | inactive | inactive | inactive | inactive
12 | Oc1cccc(Cl)c1 | inactive | inactive | inactive | inactive | inactive | inactive |  | inactive | inactive |  | inactive | inactive | inactive | inactive | inactive | inactive | inactive |  | inactive | inactive
13 | Nc1cc(Cl)cc(C(=O)O)c1Cl | inactive | inactive | inactive | inactive | inactive | inactive | inactive |  | inactive | inactive | inactive |  |  | inactive | inactive | inactive |  | inactive | inactive | 
14 | Nc1ccccc1-c1ccccc1 |  | inactive | inactive | inactive | inactive |  | inactive | inactive | inactive |  |  | inactive |  |  | inactive | inactive | inactive | inactive | inactive | inactive
15 | FC(Cl)(Cl)Cl | inactive | inactive |  | inactive | inactive | inactive | inactive | inactive |  |  | inactive | inactive |  | inactive | inactive | inactive | inactive |  | inactive | inactive
16 | Nc1ccc([N+](=O)[O-])cc1[N+](=O)[O-] |  | inactive | inactive | inactive | inactive |  | inactive | inactive | inactive | inactive | inactive | inactive |  | inactive | inactive | inactive | inactive |  | inactive | 
17 | O=C(Cc1ccccc1)OCc1ccccc1 | inactive | inactive | inactive | inactive | inactive | inactive | inactive | inactive | inactive |  | inactive | inactive | inactive | inactive | inactive | inactive | inactive | inactive | inactive | inactive
